Screening data deposited in PubChem by National Center for Advancing Translational Sciences (NCATS).
GLP1R ag: agonists of human GLP-1 receptor; HEK293 GLP-1R CRE-luciferase, luminescence, 4-6 h; cells express a hypersensitive GLP-1R form; Potency, µM (top dose mostly 45.6 µM), inactives show at the top dose activation, actives largely listed as activators; hit rate 0.007% among 380,000; AID 624172; also: % of control where 0% means no effect
Target sequence (P43220 whole entry, looked up): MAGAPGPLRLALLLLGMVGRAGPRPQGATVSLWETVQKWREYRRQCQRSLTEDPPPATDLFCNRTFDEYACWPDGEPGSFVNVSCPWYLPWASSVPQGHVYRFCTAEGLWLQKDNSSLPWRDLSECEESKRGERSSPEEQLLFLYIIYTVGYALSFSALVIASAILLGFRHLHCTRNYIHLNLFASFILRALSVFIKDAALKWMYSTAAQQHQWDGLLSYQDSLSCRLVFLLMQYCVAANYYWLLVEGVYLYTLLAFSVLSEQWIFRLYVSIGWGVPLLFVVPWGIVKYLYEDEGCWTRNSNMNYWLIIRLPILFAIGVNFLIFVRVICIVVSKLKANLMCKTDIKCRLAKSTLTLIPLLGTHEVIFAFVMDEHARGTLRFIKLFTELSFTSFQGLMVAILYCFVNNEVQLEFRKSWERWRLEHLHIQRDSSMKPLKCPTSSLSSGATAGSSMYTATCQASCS
BRCA1 expr act: increases BRCA1 expression. AID 624202. Potency, µM (titrated, usually from 46.1 µM), inactives show at the top dose activation, usual class: activators. hit rate 1.1% among 380,000. MCF7-BRCA1-FFLuc reporter, luminescence, 48 h; response scale: scaled: vehicle 0%, 10 µM genistein 100%; also: nearly all actives have a fitted effect of over 80% in size
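Cells: MCF7-BRCA1-FFLuc, 2000/well. Exposure: 48 h, 37 °C, 5% CO2. Read: luminescence, 15 min post-substrate. Controls: genistein 10 microM (maximal activation), DMSO (neutral).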
GLP1R cytotox: cytotoxicity counter-screen for GLP-1 receptor inverse agonists. AID 624418. Potency, µM (top dose mostly 38.3 µM), for inactives: at the highest dose activity change, negative = inhibition, hits mostly inhibitors. hit rate 0.13% among 410,000. HEK293 cAMP-luciferase reporter cells, luminescence, 24 h;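 also: loss of luciferase light is scored as toxicity; % is scaled to controls: 0 for no effect and ±100 for the full control effect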
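Here, cytotoxicity is scored as loss of luminescence. The MLSMR collection was tested on cells seeded in medium containing 10% Nu serum, with a 24 hr compound exposure preceded by 12 hours of culture.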
GLP-1R inv ag: inverse agonists of human GLP-1 receptor. Potency, µM (doses to about 38.3 µM), without a hit: at the highest dose activity change, negative = inhibition, most hits filed as inhibitors. AID 624417. HEK293 GLP-1R CRE-luciferase, luminescence, 24 h; GLP-1R form is constitutively active. P43220. hit rate 1.6% among 410,000; also: % is scaled to controls: 0 for no effect and ±100 for the full control effect; nearly all actives have a fitted effect of over 55% in size
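Readout was luciferase luminescence, measured 12 min after detection reagent at room temperature. Beforehand, GLP-1R reporter HEK293 cells had sat 12 h, then received compounds for 24 hr at 37 deg C.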
Active calls of the source: *; ? = inconclusive; · = not tested or not shown. Compounds with a hit are over-represented: about 2.6% of the library has one in this group of screens. Calls follow the shape of the dose curve; as a rule, active = well fitted curve in the direction sought with a large enough effect; inconclusive = small, poorly fitted or top-dose-only effect, or another doubt; inactive = no such curve, though single readings can be large; an effect the other way counts as inactive or inconclusive. Potency is read from the fitted curve at half-maximal effect.

SMILES	GLP1R ag	BRCA1 expr act	GLP1R cytotox	GLP-1R inv ag
O=C(NCCc1ccccc1)c1cccc(NC(=O)C2CCCCC2)c1	-1%	84%	-8%	?
O=C(N/N=C/C(Cl)=C/c1ccccc1)c1ccccc1F	20%	10µM*	-1%	33%
O=CC(=O)c1ccc(Br)cc1	·	6%	·	·
COc1ccc(C(=O)NCC(c2cccnc2)N2CCc3ccccc3C2)cc1OC (centres undefined)	·	·	-2%	15%
CC1(C)CC(=O)C=C(c2ccc(-c3ccccc3)cc2)C1	4%	10µM*	2%	20%
CC(C)CCNC(=O)C1CC(=O)N(CCc2ccccc2)C1 (centres undefined)	3%	2%	0%	-22%
O=C1c2ccccc2C(=O)c2c(/C=C/N3CCCCC3)ccnc21	3%	-87%	?	11%
CN1CCN(CCCNC(=O)c2ccc(CSCc3cccc(Cl)c3)o2)CC1	22%	-26%	-16%	10µM*
Cn1ncc2c(Nc3cccc(Cl)c3)nc(Nc3cccc(Cl)c3)nc21	6%	-81%	-29%	11µM*
CCOc1ccc(NC(=O)CC2C(=O)N(c3ccc(C)cc3)C(=O)N2C2CCCCC2)cc1 (centres undefined)	·	·	-14%	?
CCC(C)Cn1cnc2c(SCc3ccccc3F)nc(N)nc21 (centres undefined)	25%	13%	-5%	?
CN(C)c1ccc(N=Nc2ccc3ncccc3c2)cc1	8%	31%	-8%	35%
Cc1ccc(-c2nc(CS(=O)CC(=O)NCCN3CCCC3)c(C)o2)cc1 (centres undefined)	-2%	-40%	-5%	-12%
Nc1sc(Cc2ccccc2)cc1C(=O)c1c(-c2ccccc2)[nH]c2ccccc12	·	·	?	5.6µM*
Cc1cc(C)c(S(C)(=O)=O)c(Oc2ccc(C(C)(C)C)cc2)n1	4%	-41%	9%	11µM*
O=[N+]([O-])c1ccc2c(c1)C=C/C2=C\c1ccc(C=S)cc1	·	5.6µM*	·	·
CCN(CC)c1ccc(NC(=O)C2=CC=CN3CCS(=O)(=O)N=C23)cc1	7%	39%	-13%	2%
CCC1CCCCN1S(=O)(=O)c1ccc(NC(=O)C2CC(=O)N(C(C)(C)C)C2)cc1 (centres undefined)	9%	11µM*	1%	14%
CCCCCCC(=O)NC(Nc1ccc(S(N)(=O)=O)cc1)C(Cl)(Cl)Cl (centres undefined)	-11%	-9%	-14%	8.9µM*
O=C(CN1CCC(n2nnc3cc(C(F)(F)F)ccc32)CC1)Nc1ccc2c(c1)CCC2	1%	-38%	3%	4.5µM*
CCOc1ccc(NC(=O)c2ccco2)cc1	-14%	-39%	5%	-24%
NC(=O)N1c2ccccc2C=Cc2ccccc21	9%	12%	3%	7%
CCOC(=O)c1cnn(-c2ncnc3c2oc2ccccc23)c1N	-5%	3.2µM*	2%	38%
CCOc1ccc(C(=O)Nc2cc(C)on2)cc1	-13%	?	0%	-10%
O=C(Cc1ccc(F)cc1)NCCS(=O)(=O)N1CCN(c2cccc(Cl)c2)CC1	0%	-37%	2%	10µM*
SMILES	GLP1R ag	BRCA1 expr act	GLP1R cytotox	GLP-1R inv ag
CCOC(=O)C1(CC2CCCCO2)CCN(Cc2nccn2-c2cccc(C)c2)CC1 (centres undefined)	17%	-19%	-29%	10µM*
O=C(C1=C(O)C(=O)N(CC2CCCO2)C1c1ccc(Cl)cc1Cl)c1ccco1 (centres undefined)	0%	-21%	1%	9%
COc1cc(NC(=O)CC2C(=O)N(c3cccc(C)c3)C(=O)N2Cc2ccco2)cc(OC)c1 (centres undefined)	·	·	-12%	-20%
O=C1/C(=C/c2ccc(N3CCOCC3)o2)SC(=Nc2ccccc2)N1CCc1c[nH]c2ccccc12	-53%	-85%	?	1.1µM*
Cc1cc(C)c2c(CCl)cc(=O)oc2c1	17%	-55%	-5%	?
O=c1/c(=C/c2ccc([N+](=O)[O-])cc2)sc2n1CCCN=2	-5%	3.5µM*	-15%	19%
COc1ccc(NC(=O)Nc2ccc3c(c2)CCC3)cc1	-2%	2.5µM*	-8%	8%
CN(Cc1cccc2ccccc12)C(=O)c1cc(COc2c(F)cccc2F)on1	10%	-16%	-18%	10µM*
CC1C(=O)N(Cc2cn(Cc3ccco3)nn2)CCS(=O)(=O)N1Cc1ccc(-c2ccc(Cl)cc2)cc1 (centres undefined)	-2%	-25%	-20%	11µM*
Cc1ccc(NC(=O)c2ccc(OC(=O)CCN3C(=O)c4ccccc4C3=O)cc2)cc1	2%	7.1µM*	-9%	29%
COc1cccc2sc(N(Cc3cccnc3)C(=O)c3ccc4c(c3)OCCO4)nc12	·	·	4%	2%
COc1ccc(NC(=S)NC(=O)c2ccccc2Cl)cc1	-8%	13µM*	-30%	10%
